Screens as filed in PubChem.
Most compounds without a hit are left out; they make up all but 3.5% or so of the library.
MITF primary: blocks human microphthalmia-associated transcription factor; O75030; AlphaScreen MITF homodimerization, bead proximity signal; inhibition, % at 2.6 µM; actives 0.91% (n = 650,000); in the data active = inhibition above about 50%;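 also: 0% = vehicle wells with protein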
TEAD-YAP inh: TEAD-YAP interaction inhibition; HEK-TIYL cells, TEAD-Gal4/YAP UAS-luciferase luminescence; inhibition, % at 9.12 µM; actives 1.4% (n = 640,000); in the data active = inhibition above about 32%;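 also: 0% = median of test compound wells and 100% = reference inhibitor wells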
GPR151 activ: human GPR151 activation; AID 1508602; activation, % at 11.2 µM; PathHunter beta-arrestin GPR151 cells, luminescence; actives 1% (n = 650,000); Q8TDV0; in the data active = activation above about 4.9%;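 also: 0% = median of compound wells and 100% = cells with positive control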
FBW7 activator: activators of human E3 ligase FBW7; Q969H0; AlphaScreen FBW7–phospho-cyclin E peptide binding, activator screen; normalized activity (activation), % at 26.1 µM; actives 0.13% (n = 650,000); AID 1259310; in the data active = normalized activity above about 1.9%;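 also: purified mutant Fbw7 with reduced substrate affinity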
GPR151 confirm: human GPR151 activation, confirmation screen | activation, % at 11.2 µM | shares compounds with GPR151 activ | 6,700 tested, under 10 active | GPR151 PathHunter beta-arrestin cells, luminescence, 90 min; % of EA-reagent control over plate median | AID 1508609;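 active = mean percent activation across replicates above the confirmation screen cutoff of 4.91%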
GPR119 counter: GPR119 activation, counter-screen for GPR151 activators; actives 0.3% (n = 6,700); shares compounds with GPR151 activ; AID 1508611; GPR119 PathHunter beta-arrestin cells, luminescence, 90 min; 0 = compound-well median, 100 = enzyme-acceptor control; activation, % at 11.2 µM;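 active = mean percent activation in the counterscreen above 29.09%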;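 also: counterscreen on off-target GPR119 to flag nonselective hits from the GPR151 activator screen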
Target sequence (Q8TDV5 whole entry, looked up): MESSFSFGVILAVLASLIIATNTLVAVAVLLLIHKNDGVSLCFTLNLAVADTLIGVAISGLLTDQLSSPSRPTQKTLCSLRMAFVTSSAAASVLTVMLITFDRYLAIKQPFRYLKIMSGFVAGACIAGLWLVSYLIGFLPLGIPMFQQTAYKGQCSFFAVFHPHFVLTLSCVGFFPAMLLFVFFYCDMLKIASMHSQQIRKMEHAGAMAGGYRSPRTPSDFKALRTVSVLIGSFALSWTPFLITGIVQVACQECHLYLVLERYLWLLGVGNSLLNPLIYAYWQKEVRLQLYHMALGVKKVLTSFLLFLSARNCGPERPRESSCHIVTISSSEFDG
* = called active by the depositor; nt = not tested or not shown; ! = not confirmed by another sample.

SMILES | MITF primary | TEAD-YAP inh | GPR151 activ | FBW7 activator | GPR151 confirm | GPR119 counter
O=Cc1cc(Cl)ccc1OCC(=O)Nc1ccc(F)cc1 | 8.2 | -57.2 | 11.0* | 0.1 | -0.7 | 2.9
C[C@]1(Cn2ccnn2)[C@H](C(=O)O)N2C(=O)C[C@H]2S1(=O)=O | 8.3 | -1.9 | 10.1*! | 0.0 | 0.9 | 6.9
COc1ccc(C(O)CN2C3=NCCCN3c3ccccc32)cc1 (stereo not given) | -17.7 | -2.2 | 5.1* | -0.1 | 0.8 | 19.4
O=C1CSC(c2ccc(Cl)cc2)N1c1ccc(Oc2ccc(Cl)cc2)cc1 (stereo not given) | 0.8 | -8.3 | 1.8 | 0.0 | nt | nt
Cn1nnc2cc(NC(=O)Nc3ccc(Br)cc3)ccc21 | 0.5 | -91.8 | 5.9* | 0.0 | -0.4 | 0.9
CCCC12CN3CC(C)(CN(C1)C3c1ccccc1)C2=O (stereo not given) | -0.5 | 3.7 | -1.1 | -0.2 | nt | nt
O=C(NC1CC1)c1cnc(N2CCN(c3ccccn3)CC2)s1 | 9.9 | -17.1 | 5.0* | 0.0 | 0.6 | 3.5
COc1ccc(C(=O)Nc2nc(-c3ccc(C(C)C)cc3)cs2)cc1 | 6.9 | -2.1 | -0.3 | 0.0 | nt | nt
COc1ccc(CCNc2nc(NC3CCN(Cc4ccccc4)CC3)nc3cc(OC)c(OC)cc23)cc1 | 1.1 | -2.5 | 8.0* | -0.1 | -0.1 | 10.5
CCOC(=O)C1=C(C)N=c2s/c(=C\c3ccc(C(C)C)cc3)c(=O)n2C1c1ccc(OC)cc1 (stereo not given) | -1.8 | -8.4 | 7.0* | -0.2 | -0.2 | -2.0
COc1ccc(N2CCN(C3CCCN(C(=O)CCN4CCCCO4)C3)CC2)cc1 (stereo not given) | 5.8 | -4.8 | 5.3* | 0.0 | 1.0 | 9.9
COCCN1C(=O)CC[C@@]23C1=NC(C(=O)OC)=C(C(=O)OC)[C@@H]2N(Cc1ccccc1)c1ccccc13 | -3.4 | nt | -0.3 | -0.1 | nt | nt
COc1ccc(CCNc2nc(Nc3ccc(-n4ccnc4)cc3)ncc2C)cc1 | 7.2 | 18.2 | 4.9* | 0.6 | -0.2 | -7.9
Cc1cc(O)c(C=O)c2c1C(=O)Oc1c(C)c(O)c3c(c1O2)C(O)OC3=O (stereo not given) | 25.3 | -5.8 | 0.4 | -0.2 | nt | nt
CCOCCCNC(=O)c1ccc(OC(C)=O)cc1 | 12.6 | -2.5 | 6.8* | 0.0 | 0.2 | -15.8
Cc1ccccc1N1CCN(Cc2cccnc2)CC1 | 28.2 | 15.2 | 2.8 | 0.0 | nt | nt
CN(C)c1nc(CN2CCCC2c2nccs2)nc2ccccc12 (stereo not given) | 7.0 | -3.9 | -1.7 | -0.2 | nt | nt
COc1ccccc1/C=C/C=C1\N=C(c2ccccc2OC)OC1=O | 13.3 | 5.0 | 0.3 | 0.0 | nt | nt
COC(=O)C1=C(C)Nc2nnnn2C1c1ccc(OC)cc1 (stereo not given) | 8.3 | 4.2 | -0.9 | 0.8 | nt | nt
C/C(=N\NC(=O)COc1ccccc1[N+](=O)[O-])c1ccc(Cl)cc1 | -10.9 | -17.2 | 7.1* | -0.1 | 0.1 | -0.7
CCN=C1S/C(=C/c2ccc(-c3ccc(Cl)cc3C(=O)O)o2)C(=O)N1CC | -0.5 | -1.1 | 0.3 | 0.0 | nt | nt
COCC(C)NCC(O)COc1cc(Cl)ccc1Cl (stereo not given) | 17.6 | 1.6 | 14.4* | -0.1 | 0.7 | 6.6
CNC(=O)C1CN(Cc2ccc3c(c2)OCO3)CCN1C(=O)c1ccc(F)c(F)c1 (stereo not given) | 2.5 | -2.5 | 7.2* | -0.1 | -0.2 | -9.4
CN(CCc1ccccn1)Cc1ccc2c(c1)CN(Cc1cccc3nccnc13)CCO2 | 1.2 | 11.6 | 0.5 | 0.0 | nt | nt
O=C(Nc1ccc2c(c1)CN(Cc1cnc(-c3ccccc3)s1)CC2)C1CCCO1 (stereo not given) | -13.3 | 3.2 | 5.2* | -0.1 | 0.5 | 1.6
CC(=O)Nc1cccc(NC(=O)CSc2nnnn2-c2ccc3c(c2)OCO3)c1 | 6.4 | -1.4 | 5.6* | 0.6 | 0.2 | 10.9
Cc1ccccc1-n1nc([N+](=O)[O-])c(=NC2CCCCC2)n1O | 9.8 | 4.8 | -0.9 | -0.3 | nt | nt
COc1cccc(C(=O)Nc2cc(=O)n(C)c(=O)n2C)c1 | 8.1 | 12.7 | 10.2* | 0.5 | 0.3 | -8.2
O=S(=O)(CCOc1nc2cc(Cl)ccc2cc1CNC1CCOC1)c1ccccc1 (stereo not given) | 13.6 | 1.2 | 6.8* | -0.2 | 0.3 | 12.4
